From PubChem BioAssay AID1063 (University of Pittsburgh Molecular Library Screening Center, 2008)
In all, about 200,000 compounds went through this assay and about 18,000 (9%) were called active. This is one part of a sample in which actives are shown more often than they occur. Cut-off read from the data, not from the text of the source: active = inhibition above about 50%; inactive = the rest.

Assay: antileishmanial activity against promastigotes – primary screen (AID 1063);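 note: promastigotes grown with compound for 44 hours at 28 °C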
Conditions: Leishmania major promastigotes, resazurin fluorescence viability; at 10 µM; active compounds read high

Row | SMILES | inhibition
1 | O=C(NCc1ccco1)c1cccn2c(=O)c3c4c(sc3nc12)CCCC4 | -1.47% (inactive)
2 | O=C1/C(=C/c2ccc3c(c2)OCO3)CCC/C1=C\c1ccc2c(c1)OCO2 | 39.8% (inactive)
3 | Cc1cc(C)c(C#N)c(SCC(=O)Nc2ccccc2)n1 | -5.68% (inactive)
4 | COc1cccc(NC(=O)CN(C)C(C)C(=O)Nc2ccc(C#N)cc2)c1 (stereo not given) | 5.24% (inactive)
5 | CCN(CC)N=Nc1cccc(NC(C)=O)c1 | -3.03% (inactive)
6 | COCC(=O)N=Nc1c(O)[nH]c2ccccc12 | -1.1% (inactive)
7 | COc1ccc(CNC(=O)CCCn2nc(C)c([N+](=O)[O-])c2C)cc1 | -8.33% (inactive)
8 | CN(C)/C=C/C(=O)c1cnc2sccn2c1=O | -6.23% (inactive)
9 | CCOC(=O)C1(Cc2cccc(OC)c2)CCN(C(C)CC(C)(C)O)CC1 (stereo not given) | -1.48% (inactive)
10 | Cc1noc(C)c1S(=O)(=O)Nc1ccc(C(=O)N2CCN(c3ccc(F)cc3)CC2)cc1 | 4.11% (inactive)
11 | N#CC1=C(N)OC2=C(C(=O)CCC2)C1C1CC=CCC1 (stereo not given) | 4.1% (inactive)
12 | COc1ccc(CNC(=O)COC(=O)/C=C/c2ccc(S(=O)(=O)N3CCOCC3)cc2)cc1 | 2.59% (inactive)
13 | COc1cccc(NC(=O)CC(c2ccc(OC(C)C)cc2)c2ccccc2OC)c1 (stereo not given) | -2.29% (inactive)
14 | O=C(Nc1cccnc1)c1ccc(Cl)cc1[N+](=O)[O-] | 2.3% (inactive)
15 | CC(NC(=O)Nc1ccccc1)C(c1cccs1)N1CCN(c2ccccc2)CC1 (stereo not given) | -1.95% (inactive)
16 | CCOc1ccccc1C(=O)NC1CC2CCCC(C1)N2Cc1ccccc1 (stereo not given) | 16% (inactive)
17 | CCN(c1ccccc1)S(=O)(=O)c1ccc(NC(=O)C(C)(C)C)cc1 | 0.65% (inactive)
18 | CCC(=O)Nc1sc(C(=O)Nc2ccccc2)c(C)c1C(=O)OC | 0.3% (inactive)
19 | Cc1cccn2c(=O)c3cc(C#N)c(=O)n(CCCN4CCOCC4)c3nc12 | 95.7% (active)
20 | Cc1ccc(N(Cc2cc3ccccc3[nH]c2=O)C(=O)c2cccs2)cc1 | 75.4% (active)
21 | Cc1cccc(CN2CCN(Cc3cnn(-c4ccccc4F)c3)CC2CCO)n1 (stereo not given) | 3.31% (inactive)
22 | C=CCN1C(=O)C(O)(CC(=O)c2ccccn2)c2ccccc21 (stereo not given) | 3.64% (inactive)
23 | CCOc1ccc(C(=O)NC(=S)Nc2ccc(N3CCOCC3)c(Cl)c2)cc1[N+](=O)[O-] | 100% (active)
24 | O=C(O)CSc1nccc2ccccc12 | -6.68% (inactive)

Row | SMILES | inhibition
25 | CC(=O)Nc1ccc(S(=O)(=O)Nc2nc(-c3ccc(C(C)(C)C)cc3)cs2)cc1 | 6.97% (inactive)
26 | COCCOC(=O)C1=C(C)NC(=O)NC1c1ccc(Cl)cc1 (stereo not given) | -1.33% (inactive)
27 | CCC(=O)Nc1c(S(=O)(=O)c2ccccc2)c2nc3ccccc3nc2n1Cc1ccccc1 | 32.2% (inactive)
28 | COc1ccccc1-c1noc(CSc2nc(C)cc(=O)[nH]2)n1 | -6.37% (inactive)
29 | Cc1cccc(N(CC(=O)N=Nc2c(O)[nH]c3ccccc23)S(C)(=O)=O)c1C | 95.3% (active)
30 | COc1ccccc1N(C)S(=O)(=O)c1ccc(Cl)c(C(=O)N2CCC(C(N)=O)CC2)c1 | -3.28% (inactive)
31 | Cc1ccc(S(=O)(=O)/N=C(\N)c2ccc(F)cc2)cc1 | -1.71% (inactive)
32 | Cc1ccc2nc(COc3ccc(N(C)S(=O)(=O)c4ccccc4)cc3)cc(=O)n2c1 | -0.08% (inactive)
33 | COc1cccc(C(O)Cc2nc3ccccc3n2C)c1OC (stereo not given) | 9.44% (inactive)
34 | CN(/C(=N/S(=O)(=O)c1cccs1)c1ccccc1)c1ccc(O)cc1 | 7.12% (inactive)
35 | COC(=O)C1=C(C)NC(=O)/C1=C/c1ccc(CNS(=O)(=O)c2ccc(C)cc2)o1 | 15.8% (inactive)
36 | CCC(C(=O)Nc1ccc(C(C)C)cc1)c1ccccc1 (stereo not given) | -1.77% (inactive)
37 | CN1CCN(c2ccc(NC(=O)c3ccc4c(c3)OCCO4)cc2Cl)CC1 | 5.5% (inactive)
38 | CC(C)(C)SCCNC(=O)c1cccc([N+](=O)[O-])c1 | 45.2% (inactive)
39 | COc1ccc(/C=N/NC(=O)c2ccc(Cl)cc2)cc1COC(C)=O | -8.12% (inactive)
40 | O=C(COC(=O)c1ccc(F)cc1)Nc1nc2ccc([N+](=O)[O-])cc2s1 | -3.1% (inactive)
41 | COc1ccc(-n2c(SCC(=O)NCc3ccco3)nnc2-c2c[nH]c3ccccc23)cc1 | 97.7% (active)
42 | Cc1cccc(C)c1N1CCN(S(=O)(=O)N2CCCCC2)CC1 | 15.9% (inactive)
43 | CC1(C)C2CCC1(C)C(OC(=O)c1ccc(O)cc1)C2 (stereo not given) | 14.5% (inactive)
44 | Cc1cccc2cc(CN(Cc3cccs3)C(c3nnnn3C3CCCC3)C(C)C)c(=O)[nH]c12 (stereo not given) | 90.3% (active)
45 | O=C(CCN1C(=O)/C(=C/c2cccs2)SC1=S)NNC(=O)c1cccc(O)c1 | -5.28% (inactive)
46 | COc1ccccc1NC(=O)CSc1nnc(-c2ccoc2C)n1CCc1ccccc1 | 76.2% (active)
47 | COc1ccc(C)cc1S(=O)(=O)N(CC(=O)Nc1cccc([N+](=O)[O-])c1)c1ccc(C)cc1 | 30.9% (inactive)
48 | Cc1ccc(CN2CCC(N3CCC(C(=O)NCC4CCCO4)CC3)CC2)o1 (stereo not given) | -6.4% (inactive)

Row | SMILES | inhibition
49 | COc1ccc(C(=O)Nc2ccc(N3CCC(C)CC3)cc2)cc1Br | -6.43% (inactive)
50 | COc1ccc(-c2csc(NC(=O)CCCc3cccs3)n2)cc1 | 10.5% (inactive)
51 | Cc1cc(C(=O)N/N=C\C(Br)=C\c2ccccc2)c(C)o1 | 12.7% (inactive)
52 | CN1CCN(/N=C2/C(=O)Nc3ccc([N+](=O)[O-])cc32)CC1 | -2.49% (inactive)
53 | N#CC1=C(SCc2ccccc2)NC(=O)C(C#N)C12CCCC2 (stereo not given) | -9.59% (inactive)
54 | CCOC(=O)c1sc(NC(=O)CSc2n[nH]c(CC)n2)nc1C | -7.68% (inactive)
55 | O=C(NCCN1CCOCC1)Nc1cccc(Cl)c1 | -0.08% (inactive)
56 | Cc1cc(C(=O)OCC(=O)N2c3ccccc3NC(=O)C2(C)C)c(C)n1-c1ccccc1 | 21.6% (inactive)
57 | CC(C)C(O)C1CCN(Cc2nc(Cc3ccccc3Cl)no2)CC1 (stereo not given) | 1.45% (inactive)
58 | COc1ccc(CNCCCO)cc1OC | -3.13% (inactive)
59 | COc1cc(C(=O)Nc2cc(C(F)(F)F)ccc2-n2cncn2)cc(OC)c1OC | 15.4% (inactive)
60 | S=C(NCc1cccs1)Nc1ccc(Cl)cc1 | 10.1% (inactive)
61 | CCc1ccc(N2CC(O)=C(c3nc4ccccc4c(=O)[nH]3)C2=N)cc1 | -1.01% (inactive)
62 | COc1ccc(NC(=O)N2CCCC(c3nc(-c4ccc(F)cc4)no3)C2)cc1 (stereo not given) | -5.76% (inactive)
63 | CCOC(=O)c1c(CN(C)C)n(-c2ccccc2)c2cc(Br)c(O)cc12 | 15.6% (inactive)
64 | COc1ccc(-n2nc3c(c2NC(=O)c2ccc(N4C(=O)CCC4=O)cc2)CSC3)cc1 | -0.66% (inactive)
65 | CC1CN(C2CCN(C(=O)COc3ccccc3)CC2)CC(C)O1 (stereo not given) | 88.1% (active)
66 | Cc1ccc(NC(=S)NCCN2CCOCC2)cc1 | 2.32% (inactive)
67 | CC(=O)NC(Cc1ccc(F)cc1)C(=O)O (stereo not given) | 83.9% (active)
68 | CC1(C)C(c2cccs2)=[N+]([O-])C2(CCCCC2=O)N1O (stereo not given) | -6.22% (inactive)
69 | O=C(NCc1ccc2c(c1)OCO2)c1ccc2c(c1)C(=O)N(CC1CCCO1)C2=O (stereo not given) | -1.97% (inactive)
70 | Cc1cc(CNC(=O)c2cccc([N+](=O)[O-])c2)c2ccccc2n1 | 9.74% (inactive)
71 | Cc1ccc(/C=N/NC(=O)C2=NNC(c3ccccc3)(c3ccccc3)C2)c(O)c1 | 100% (active)
72 | CCOc1ccc2nc(Nc3nc4ccc(NC(C)=O)cc4s3)sc2c1 | 72.1% (active)

Row | SMILES | inhibition
73 | Cc1cc(NS(=O)(=O)c2ccc(NC(=S)NC(=O)c3ccc(F)cc3Cl)cc2)no1 | 48.3% (inactive)
74 | COc1cccc2cc(S(=O)(=O)c3ccc(C)cc3)/c(=N/NS(=O)(=O)c3ccc(C)cc3)oc12 | -0.64% (inactive)
75 | Cc1cc(C)c(OCCN2CC(C)OC(C)C2)c(Br)c1 (stereo not given) | 88.1% (active)
76 | CCC(C)(C)NC(=O)CN(C(=O)C(=O)Nc1ccc2c(c1)OCCO2)C(C)(C)CC | 9.2% (inactive)
77 | COc1ccc(-n2c(O)c(C=NCC(c3ccco3)N3CCCC3)c3ccccc3c2=O)cc1OC (stereo not given) | 2.68% (inactive)
78 | CCOC(=O)C1=C(N)N(c2ccc(C)cc2)C2=C(C(=O)CCC2)C1c1cccs1 (stereo not given) | 92.3% (active)
79 | Cc1ccccc1C(CC(=O)c1cccs1)C(C#N)C#N (stereo not given) | 83.5% (active)
80 | CCCNC(=O)NC(=O)COC(=O)CC(NC(N)=O)c1ccc(Cl)cc1 (stereo not given) | 56.2% (active)
81 | COc1ccc(Cl)cc1NC(=O)NC(C)C(C)(C)C (stereo not given) | 16.3% (inactive)
82 | COCC(C)n1c(SCc2ccc(C(=O)OC)o2)nc2ccccc2c1=O (stereo not given) | 89% (active)
83 | O=C(NCc1cccnc1)c1cccnc1Sc1ccc(Cl)cc1 | 84.6% (active)
84 | CCN1CCN(C(=O)CN(C)S(=O)(=O)c2ccc3ccccc3c2)CC1 | 0.63% (inactive)
85 | Cc1ccccc1CSc1nnc(-c2ccccc2)c(=O)[nH]1 | -8.07% (inactive)
86 | CN(C)c1ccc(/C=C/C(=O)c2ccc(C(C)(C)C)cc2)cc1[N+](=O)[O-] | 27.1% (inactive)
87 | COCCNC(=O)c1ccc(N2CCC3(CC2)OCCO3)c([N+](=O)[O-])c1 | 73.7% (active)
88 | CC(=O)C1=C(C)NC2=C(C(=O)CC(C)(C)C2)C1C (stereo not given) | -3.1% (inactive)
89 | O=C(c1snnc1-c1ccccc1)N1CCOCC1 | -3.05% (inactive)
90 | COc1ccc(NS(=O)(=O)c2cc(NC(=O)CC(=O)c3ccc([N+](=O)[O-])cc3)ccc2C)cc1 | 68.3% (active)
91 | Cc1ccc(NC(=O)CNCc2ccccn2)cc1S(=O)(=O)N(C)C | 6.73% (inactive)
92 | COc1cccc(NC(=O)c2ccc(Cn3cc([N+](=O)[O-])cn3)o2)c1 | 47.4% (inactive)
93 | Cc1ccc(S(=O)(=O)NCCC(=O)Nc2ccc(C)c(Cl)c2)cc1C | 4.01% (inactive)
94 | Cc1cc(C)cc(NC(=O)Cn2cnc3c(nnn3Cc3ccc(F)cc3)c2=O)c1 | -2.51% (inactive)
95 | S=C(Nc1ccc(Br)cc1Cl)NC1CCN(Cc2ccccc2)CC1 | 90.3% (active)
